{"source": "PubChem BioAssay AID2284387", "about": "(EPA ToxCast)", "note": "Inconclusive results are not listed. Activity calls are given as the source filed them. The calls were made as follows: active = hit-call score of the fitted dose curve at least 0.9, where 1 is the maximum; inconclusive = response in the unintended direction; inactive = score below 0.9.", "data": [{"target": "human Peroxisome Proliferator-activated Receptor delta (PPARd) Agonism, conducted at France lab site, PPARD (gene 5467) (UniProt Q03181)", "sequence (Q03181 whole entry, looked up)": "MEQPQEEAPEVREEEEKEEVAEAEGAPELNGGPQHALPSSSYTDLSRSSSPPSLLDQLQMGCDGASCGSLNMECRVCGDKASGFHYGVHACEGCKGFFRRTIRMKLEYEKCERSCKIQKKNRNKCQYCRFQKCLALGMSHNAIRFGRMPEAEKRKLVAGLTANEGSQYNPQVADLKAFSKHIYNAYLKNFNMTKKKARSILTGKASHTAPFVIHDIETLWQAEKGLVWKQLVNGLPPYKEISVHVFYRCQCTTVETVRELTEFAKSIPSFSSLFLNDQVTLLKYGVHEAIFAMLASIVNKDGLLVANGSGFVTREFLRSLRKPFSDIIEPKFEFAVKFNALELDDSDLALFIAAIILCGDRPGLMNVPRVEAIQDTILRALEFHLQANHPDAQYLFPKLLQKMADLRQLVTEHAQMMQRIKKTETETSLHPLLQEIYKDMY", "assay": "ERF_FR_NR_COA_hPPARD: Eurofins (ERF) Nuclear Receptor (NR) Functional Coactivator Assay for human Peroxisome Proliferator-activated Receptor delta (PPARd) Agonism, conducted at France lab site", "description": "ERF_FR_NR_COA_hPPARD is a biochemical, single-readout assay that uses extracted gene-proteins in a cell-free assay. Measurements were taken 2 hours after chemical dosing in a 384-well plate. See PPARdelta Human NHR Functional Agonist Coactivator Assay, Cerep.ERF_FR_NR_COA_hPPARD is an assay component calculated from the ERF_FR_NR_COA_hPPARD assay. It is designed to measure FRET using a type of binding reporter as detected by fluorescence intensity of GW0742 with fluorimetry technology.Data from the assay component ERF_FR_NR_COA_hPPARD was analyzed at the assay endpoint, ERF_FR_NR_COA_hPPARD, in the positive analysis fitting direction relative to DMSO as the negative control and baseline of activity. […]\nHistidine-tagged-PPARdelta (Ligand Binding Domain, 1.7 ul/ml proteins) are mixed with 50 nM biotin-tagged-C33 coactivator and 0.4 ug fluorescence acceptor (anti-histidine antibody coupled-beads) in an incubation buffer containing 20 mM Hepes/NaOH (pH 7.4), 80 mM Nacl, 0.08% Tween 20 and 0.8 mM DTT and 0.08% BSA. […] Thereafter, fluorescence donor (streptavidin coupled-beads) is added at a final concentration of 0.4 ug. Following 120 min incubation at 22C, the signal is measured at lambdaex=680 nm and lambdaem=520 and 620 nm using a microplate reader (EnVision, Perkin Elmer). The results are expressed as a percent of the control response to […] nM GW 0742. […]", "values": [{"smiles": "O=C(O)CCC(F)(F)C(F)(F)C(F)(F)F", "outcome": "inactive"}, {"smiles": "CC(C)(Oc1ccc(C(=O)c2ccc(Cl)cc2)cc1)C(=O)O", "outcome": "inactive"}]}]}
